In the library only some 5.7% were active in any assay of this set; here they are far more common.
HT1080NT lethal = kills 2HG-producing HT-1080-NT fibrosarcoma cells | HT-1080-NT fibrosarcoma viability, CellTiter-Glo ATP luminescence, 48 h | Potency, µM (highest dose often 46.1 µM), without a hit: top-dose activity, negative = less viability, usual class: cytotoxic | 360,000 tested, 1.6% active;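 also: NT is the 2HG producing partner of a matched IDH1 knockdown line; 0% = DMSO-treated cells and -100% = media-only wells without cells; nearly all actives have a fitted effect of over 55% in size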
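Viability by CellTiter-Glo luminescence after 48 h compound exposure at 37C of HT-1080-NT cells (750/well, RPMI, 5% FBS). % activity scaled between DMSO wells and medium-only wells, then curve-fitted and categorized by curve class.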
KB-V1 MDR tox = KB-V1 MDR subline cytotoxicity; KB-V1 MDR cells viability, CellTiter-Glo, 72 h; Potency, µM (series often up to 46.1 µM), usual class: cytotoxic; 400,000 tested, 3.4% active; also: nearly all actives have a fitted effect of over 60% in size
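Potencies derive from concentration-effect curves fitted to normalized luminescence (CellTiter-Glo) of KB-V1 cells treated for 72 h at 37 degrees C in phenol-red-free DMEM containing 10% FBS.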
HT1080 IDH1KD tx = toxicity to HT-1080 IDH1 knockdown cells (counter line). HT-1080 IDH1 knockdown viability, ATP luminescence, 48 h. Potency, µM (highest dose often 46.1 µM), for the others: at the highest dose activity, negative = toxicity, usual class: cytotoxic. 360,000 tested, 2% active;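 also: 0% = DMSO wells and -100% = cell-free medium wells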
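Assay cells: HT-1080 with IDH1 knockdown, 750 per well, RPMI/5% FBS. Exposure: 48 h at 37 °C following 2 h pre-incubation. Read: CellTiter-Glo luminescence; fitted concentration-response, curve class assigned.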
KB-3-1 cytotox = KB-3-1 parental cell cytotoxicity; AID 1347075; KB-3-1 viability, CellTiter-Glo ATP luminescence, 72 h; 400,000 tested, 1.4% active; Potency, µM (titrated, usually from 46.1 µM), most hits filed as cytotoxic; also: nearly all actives have a fitted effect of over 60% in size
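Screening of KB-3-1 cells (DMEM, 10% FBS, phenol-red free) ran from lowest to highest compound concentration; after 72 h at 37 °C viability was read luminescently and curves fitted.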
* hit, by the source's call; i = inactive; ? = inconclusive; · = not tested or not shown. Calls follow the shape of the dose curve; as a rule, active = well fitted curve in the direction sought with a large enough effect; inconclusive = small, poorly fitted or top-dose-only effect, or another doubt; inactive = no such curve, though single readings can be large; an effect the other way counts as inactive or inconclusive. Unless noted, % is scaled to controls: 0 for no effect and ±100 for the full control effect; potency is read from the fitted curve at half-maximal effect.

SMILES | HT1080NT lethal | KB-V1 MDR tox | HT1080 IDH1KD tx | KB-3-1 cytotox
Cc1ccc(CNC(=O)C(=O)NCCC2CCCCN2S(=O)(=O)c2ccc(C)cc2)cc1 (configuration not stated) | -1% | 3.7µM* | -8% | i
Cc1cc(C)c(S(=O)(=O)Oc2ccccc2[N+](=O)[O-])c(C)c1 | ? | 15µM* | ? | i
N#Cc1ccc(/C=N/NC(=O)c2cc(-c3cccs3)nc3ccccc23)cc1 | ? | i | 10µM* | ?
Cc1ccc(NC(=O)Nc2nnc(N(C)C3CCCCC3)s2)c(Cl)c1 | · | i | · | i
O=C(NCCC1=CCCCC1)c1c(O)nc2sccn2c1=O | -21% | 5.2µM* | -23% | ?
CC(C)OCc1cc(CN2CCN(c3ccccc3)CC2)c(O)c2ncccc12 | · | 6.5µM* | · | ?
CCn1c(/C=C/c2c[nH]c3ccccc23)nc2ccccc2c1=O | ? | i | -17% | i
Cc1ccc(Cl)cc1NC(=O)C(C)n1nnc2sc3c(c2c1=O)CCCC3 (configuration not stated) | · | i | · | i
CCOc1ccc(-c2cc(C(=O)N3CCN(c4cc(Cl)ccc4C)CC3)c3ccccc3n2)cc1 | · | ? | · | i
Cc1ccnc2c1ccc1c(C)ccnc12 | 13µM* | ? | 15µM* | ?
Cc1ccccc1-c1nc(CN2CCC(C(=O)NCCCN3CCCC(C)C3)CC2)c(C)o1 (configuration not stated) | 18µM* | i | 9.2µM* | i
N#Cc1cccc(OC2=NS(=O)(=O)c3ccccc32)c1 | · | ? | · | i
CCOc1ccc(NC(=O)CN(C)CC(=O)Nc2ccccc2SC)cc1OCC | 0% | 3.7µM* | -3% | i
N#Cc1cccc(-c2csc(C(O)(c3ccccc3)C(F)(F)F)n2)c1 (configuration not stated) | ? | ? | 16µM* | ?
CCOc1ccc2cc(C#N)c(SCC(=O)N3CCC(C)CC3)nc2c1 | -3% | 2.6µM* | 1% | i
Cc1sc2ncnc(N3CCN(S(=O)(=O)c4ccccc4)CC3)c2c1C | 7% | 7.3µM* | 7% | i
COc1cccc(OC)c1-c1cc(CCCc2cc(-c3c(OC)cccc3OC)nc3ccccc23)c2ccccc2n1 | · | ? | · | i
CCN=c1scc(-c2cccs2)n1/N=C/c1cc(OC)ccc1O | -17% | ? | -25% | 18µM*
N#Cc1ccccc1NC(=O)c1ccc2c(Cl)c3c(nc2c1)CCCC3 | 7% | 8.2µM* | 15% | i
CC(C)(O)C#Cc1ccc(N2C(c3ccsc3)=Cc3ccc(F)cc3C2c2c[nH]c3ccc(C#N)cc23)cc1 (configuration not stated) | ? | ? | 23µM* | ?
Cc1nc2ncnn2c(N2CCN(C(c3ccccc3)c3ccccc3)CC2)c1C | -15% | 23µM* | ? | i
CCCCC(=O)Nc1cccc(NC(=O)c2ccc(Br)o2)c1 | 3% | 12µM* | 3% | i
Cc1cccc(N2CCN(C(=O)c3cc4c(=O)n(C)c5ccccc5c4s3)CC2)c1C | · | i | · | i
CCCCN(CC)CCCNC(=O)c1cc2c(=O)n(C)c3ccccc3c2n1C | -5% | i | -21% | 16µM*
CC(=O)N(C)c1ccc(/C=C2\C=Cc3ccccc32)cc1 | · | i | · | i
SMILES | HT1080NT lethal | KB-V1 MDR tox | HT1080 IDH1KD tx | KB-3-1 cytotox
COc1ccc(OCC(=O)NNc2c3ccccc3nc3ccccc23)cc1 | -28% | 4.6µM* | ? | ?
Cc1ccc2nc(-c3ccc(C)c(NC(=O)COc4ccccc4Cl)c3)oc2c1 | · | i | · | ?
O=S(=O)(c1ccc2ccccc2c1)N1CCN(C2CCN(Cc3ccccc3)CC2)CC1 | -19% | 7.3µM* | -25% | i
Cn1c(C(=O)N(Cc2ccccc2)Cc2cccs2)cc2sccc21 | -1% | 15µM* | -29% | i
CCCCC(=O)Nc1c(C(=O)N2CCN(c3ccccc3)CC2)oc2ccccc12 | · | i | · | i
CC(C)S(=O)(=O)N1CCN(c2nc(-c3cccs3)nc3ccccc23)CC1 | -15% | · | -11% | ·
CCOC(=O)c1noc2ncnc(Nc3cccc(OC)c3)c12 | · | i | · | i
COc1ccc(CCN(C)c2ccc(S(=O)(=O)N3CCCC3)cc2[N+](=O)[O-])cc1OC | -7% | 2.6µM* | -16% | ?
O=C(CC1NCCNC1=O)Nc1cccc(F)c1 (configuration not stated) | · | i | · | i
CCN(CC)c1ccc(C2Nc3cccc4cccc(c34)N2)cc1 | -13% | i | -6% | i
COC(=O)CC1Oc2ccc(F)cc2-n2cc(-c3ccc(C)cc3)nc21 (configuration not stated) | · | i | · | i
Nc1[nH]n(-c2ccccc2)c(=O)c1N=Nc1ccccc1[N+](=O)[O-] | 17% | ? | 18% | i
Cc1ccc(S(=O)(=O)c2nc(Nc3ccccc3C#N)sc2Cl)cc1 | -2% | i | 2% | i
CCCCCOc1ccc(C(=O)NCC2(c3ccccc3)CCOCC2)cc1 | -5% | 23µM* | ? | i
CCOC(=O)CN1N=C(/C=C/c2ccccc2)CCC1=O | -1% | i | 3% | i
CC(=O)Nc1ccc(NC(=O)C2Cc3c(-c4cccc(C(C)=O)c4)ccnc3O2)cc1 (configuration not stated) | -1% | i | -1% | i
CC(=O)c1cccc(NC(=O)c2ccc(N(Cc3ccccc3)S(C)(=O)=O)cc2)c1 | -11% | 21µM* | -26% | ?
O=C(O)C(=Cc1ccc([N+](=O)[O-])cc1)c1cccc(Cl)c1 | -2% | i | 0% | i
COc1ccc2[nH]c(=O)c(CN(C(=O)NC3CCCCC3)C3CCCC3)cc2c1 | -1% | 15µM* | -7% | i
C=CCn1c(C)cc(C(=O)CSc2nc3ccccc3o2)c1C | -3% | 15µM* | -6% | ?
COc1ccc(-c2ccc(NS(=O)(=O)c3ccccc3Cl)cc2)nn1 | · | i | · | i
CC(=O)NC(Cc1cccc(C)c1)C(=O)NC1CCN(c2ncccc2[N+](=O)[O-])CC1 (configuration not stated) | 4% | 15µM* | 0% | i
Brc1ccc(NCc2cccc3ccccc23)nc1 | -4% | i | -4% | i
